# From the supplement of paper PMC10849652
# The full data set covers some 8,800 targets. This sample favours those with a hit. About 0.5% of all pairs of compound and target were hits. Unmarked numbers belong to inactive results.
# Key:
# Assay in all cases: log2 fold change, soluble protein after heating vs DMSO (PISA); higher = thermal stabilisation; K562 lysate, 10 uM; active = over 0.2 and 3.5 SD of the protein, either way, in both replicates (recomputed)
# vemurafenib = compound: CCCS(=O)(=O)Nc1ccc(F)c(C(=O)c2c[nH]c3ncc(-c4ccc(Cl)cc4)cc23)c1F [vemurafenib]
# Summary of the method: (§1)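 Quantification was by TMTpro 16plex LC-MS/MS with equalised channel sums, applied to the supernatant after 21,000xg for 90 min. Samples were crude K562 extract at 1 mg/mL protein in PBS pH 7.4 with 1 mM MgCl2, treated with 10 μM compound for 30 min, heated for 3 min across 48°C-58°C, pooled and brought to 0.5% NP-40 at 4°C. Values are log-two fold changes in thermal stability relative to solvent controls, from duplicates.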
# [1] = compound: CCCS(=O)(=O)Nc1ccc(F)c(C(=O)c2c[nH]c3ncc(Cl)cc23)c1F
# Summary of the method: as §1
# volasertib = compound: CC[C@@H]1C(=O)N(C)c2cnc(Nc3ccc(C(=O)N[C@H]4CC[C@H](N5CCN(CC6CC6)CC5)CC4)cc3OC)nc2N1C(C)C [volasertib]
# Summary of the method: as §1
# sotrastaurin = compound: CN1CCN(c2nc(C3=C(c4c[nH]c5ccccc45)C(=O)NC3=O)c3ccccc3n2)CC1 [sotrastaurin]
# Summary of the method: as §1
# defactinib = compound: CNC(=O)c1ccc(Nc2ncc(C(F)(F)F)c(NCc3nccnc3N(C)S(C)(=O)=O)n2)cc1 [defactinib]
# Summary of the method: as §1
# [2] = compound: COc1cc2nc(-c3cc(F)ccc3O)nc(N[C@@H]3CNC[C@H]3C(C)(C)O)c2cc1OC
# Summary of the method: as §1
# [3] = compound: CC[C@@H]1C(=O)N(C)c2cnc(Nc3ccc(C(=O)NC4CCN(C)CC4)cc3OC)nc2N1C1CCCC1
# Summary of the method: as §1
# [4] = compound: CCn1c(C(=O)N(C2CC2)C2CC2)cc2c3c(ncn3C)c(Nc3cc(C)n(C)n3)nc21
# Summary of the method: as §1
# saracatinib = compound: CN1CCN(CCOc2cc(OC3CCOCC3)c3c(Nc4c(Cl)ccc5c4OCO5)ncnc3c2)CC1 [saracatinib]
# Summary of the method: as §1
# Tubastatin A = compound: CN1CCc2c(c3ccccc3n2Cc2ccc(C(=O)NO)cc2)C1 [Tubastatin A]
# Summary of the method: as §1
# [5] = compound: CNC(=O)C1=CC=CC=C1NC2=NC(=NC=C2Cl)NC3=C(C=C(C=C3)N4CCOCC4)OC
# Summary of the method: as §1
# [6] = compound: CNc1nc(-c2ccc3c(N)n[nH]c3c2)cc(N2C[C@@H](C(=O)NC3CCCCC3)CC[C@H]2C)n1
# Summary of the method: as §1
# encorafenib = compound: COC(=O)N[C@@H](C)CNc1nccc(-c2cn(C(C)C)nc2-c2cc(Cl)cc(NS(C)(=O)=O)c2F)n1 [encorafenib]
# Summary of the method: as §1
# [7] = compound: COC(=O)[C@H](CCSC)NC(=O)C1=C(C=C(C=C1)NC[C@H](CS)N)C2=CC=CC=C2
# Summary of the method: as §1
# barasertib = compound: CCN(CCCOc1ccc2c(Nc3cc(CC(=O)Nc4cccc(F)c4)[nH]n3)ncnc2c1)CCOP(=O)(O)O [barasertib]
# Summary of the method: as §1
# [8] = compound: CCn1cc(-c2ccnc3[nH]c(-c4cccc(CN(C)C)c4)cc23)c(-c2ccc(NC(=O)N(C)C)cc2)n1
# Summary of the method: as §1
# [9] = compound: CN1CCC(CNc2ccc3ncc(-c4cccc(OC(F)(F)F)c4)n3n2)CC1
# Summary of the method: as §1
# alvocidib = compound: CN1CC[C@H](c2c(O)cc(O)c3c(=O)cc(-c4ccccc4Cl)oc23)[C@H](O)C1 [alvocidib]
# Summary of the method: as §1
# alisertib = compound: COc1cc(Nc2ncc3c(n2)-c2ccc(Cl)cc2C(c2c(F)cccc2OC)=NC3)ccc1C(=O)O [alisertib]
# Summary of the method: as §1
# gefitinib = compound: COc1cc2ncnc(Nc3ccc(F)c(Cl)c3)c2cc1OCCCN1CCOCC1 [gefitinib]
# Summary of the method: as §1
# Chain of UniProt O43615 (O43615 whole entry, looked up): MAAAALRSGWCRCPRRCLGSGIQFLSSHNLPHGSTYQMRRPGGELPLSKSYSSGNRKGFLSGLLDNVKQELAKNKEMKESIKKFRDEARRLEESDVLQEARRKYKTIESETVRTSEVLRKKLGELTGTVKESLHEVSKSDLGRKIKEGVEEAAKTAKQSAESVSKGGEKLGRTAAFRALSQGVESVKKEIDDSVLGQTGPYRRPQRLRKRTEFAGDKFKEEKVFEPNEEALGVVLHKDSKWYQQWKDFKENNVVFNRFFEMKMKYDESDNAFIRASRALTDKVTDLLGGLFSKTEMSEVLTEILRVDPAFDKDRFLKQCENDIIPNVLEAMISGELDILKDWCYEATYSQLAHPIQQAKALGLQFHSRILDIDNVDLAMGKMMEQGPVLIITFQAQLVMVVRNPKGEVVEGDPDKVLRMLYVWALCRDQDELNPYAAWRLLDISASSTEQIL
# Chain of UniProt P62328 (P62328 whole entry, looked up): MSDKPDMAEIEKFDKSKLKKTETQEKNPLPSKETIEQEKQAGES
# Chain of UniProt Q6PGP7 (Q6PGP7 whole entry, looked up): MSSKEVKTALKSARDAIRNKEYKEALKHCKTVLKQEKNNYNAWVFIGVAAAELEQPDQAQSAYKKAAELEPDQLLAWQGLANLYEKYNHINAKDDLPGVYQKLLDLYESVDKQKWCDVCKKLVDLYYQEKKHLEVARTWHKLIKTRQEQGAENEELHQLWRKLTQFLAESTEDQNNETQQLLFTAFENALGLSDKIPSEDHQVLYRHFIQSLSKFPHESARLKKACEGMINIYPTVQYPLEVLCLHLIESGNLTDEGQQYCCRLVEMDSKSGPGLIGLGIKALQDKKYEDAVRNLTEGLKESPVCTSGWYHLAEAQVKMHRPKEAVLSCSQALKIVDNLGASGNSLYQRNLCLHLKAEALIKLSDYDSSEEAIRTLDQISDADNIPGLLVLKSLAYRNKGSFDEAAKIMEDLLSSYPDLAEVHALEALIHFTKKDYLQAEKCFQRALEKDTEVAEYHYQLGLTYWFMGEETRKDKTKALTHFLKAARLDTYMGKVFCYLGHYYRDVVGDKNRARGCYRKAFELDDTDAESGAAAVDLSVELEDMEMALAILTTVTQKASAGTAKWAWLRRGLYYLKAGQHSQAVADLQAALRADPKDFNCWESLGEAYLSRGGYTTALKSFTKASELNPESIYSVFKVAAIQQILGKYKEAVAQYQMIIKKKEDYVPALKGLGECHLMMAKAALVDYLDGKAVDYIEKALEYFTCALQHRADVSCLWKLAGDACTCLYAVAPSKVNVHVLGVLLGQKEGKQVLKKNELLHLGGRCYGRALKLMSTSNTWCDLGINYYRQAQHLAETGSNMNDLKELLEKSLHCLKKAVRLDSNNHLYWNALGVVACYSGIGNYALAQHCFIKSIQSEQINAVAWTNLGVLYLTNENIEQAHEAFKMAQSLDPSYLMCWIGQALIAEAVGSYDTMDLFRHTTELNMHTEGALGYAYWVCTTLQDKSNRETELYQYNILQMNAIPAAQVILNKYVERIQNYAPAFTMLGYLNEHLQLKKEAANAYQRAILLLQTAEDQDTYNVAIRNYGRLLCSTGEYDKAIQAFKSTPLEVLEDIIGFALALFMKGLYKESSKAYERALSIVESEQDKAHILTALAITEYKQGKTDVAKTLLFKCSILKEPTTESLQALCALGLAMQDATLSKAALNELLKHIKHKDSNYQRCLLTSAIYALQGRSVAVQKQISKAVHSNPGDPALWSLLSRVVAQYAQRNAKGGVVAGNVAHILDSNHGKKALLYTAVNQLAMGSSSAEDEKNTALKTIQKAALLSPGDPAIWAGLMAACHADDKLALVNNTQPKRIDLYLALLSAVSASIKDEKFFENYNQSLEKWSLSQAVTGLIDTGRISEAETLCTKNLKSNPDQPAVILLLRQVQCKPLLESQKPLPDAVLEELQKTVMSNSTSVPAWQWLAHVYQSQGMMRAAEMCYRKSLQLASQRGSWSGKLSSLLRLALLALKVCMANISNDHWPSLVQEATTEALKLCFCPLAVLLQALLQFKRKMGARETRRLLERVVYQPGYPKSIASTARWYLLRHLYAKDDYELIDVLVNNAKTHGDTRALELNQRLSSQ
# Chain of UniProt Q9P0S9 (Q9P0S9 whole entry, looked up): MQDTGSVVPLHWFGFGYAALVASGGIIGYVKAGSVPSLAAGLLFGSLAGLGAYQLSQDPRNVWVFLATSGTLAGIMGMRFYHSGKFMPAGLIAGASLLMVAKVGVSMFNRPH
# Chain of UniProt Q9UHD2 (Q9UHD2 whole entry, looked up): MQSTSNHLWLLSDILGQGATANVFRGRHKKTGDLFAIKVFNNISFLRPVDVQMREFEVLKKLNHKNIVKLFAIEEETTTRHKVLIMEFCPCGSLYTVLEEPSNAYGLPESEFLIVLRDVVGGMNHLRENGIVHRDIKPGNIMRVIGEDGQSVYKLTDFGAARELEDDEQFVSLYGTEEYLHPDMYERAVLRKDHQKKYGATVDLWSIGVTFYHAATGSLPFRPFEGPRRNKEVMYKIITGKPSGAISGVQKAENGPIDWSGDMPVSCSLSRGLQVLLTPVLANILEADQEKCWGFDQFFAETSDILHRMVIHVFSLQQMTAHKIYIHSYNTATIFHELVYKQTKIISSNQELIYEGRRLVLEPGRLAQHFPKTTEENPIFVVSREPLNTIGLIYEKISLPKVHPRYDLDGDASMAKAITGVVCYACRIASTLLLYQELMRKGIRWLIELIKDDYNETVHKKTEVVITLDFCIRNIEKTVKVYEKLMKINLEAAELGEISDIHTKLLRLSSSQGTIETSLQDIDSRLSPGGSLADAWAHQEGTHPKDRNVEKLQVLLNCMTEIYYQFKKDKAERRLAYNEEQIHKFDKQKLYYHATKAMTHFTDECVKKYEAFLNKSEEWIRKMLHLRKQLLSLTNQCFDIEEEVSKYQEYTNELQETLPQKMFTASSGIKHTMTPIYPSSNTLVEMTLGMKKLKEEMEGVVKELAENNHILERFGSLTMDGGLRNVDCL
# Chain of UniProt Q86SX3 (Q86SX3 whole entry, looked up): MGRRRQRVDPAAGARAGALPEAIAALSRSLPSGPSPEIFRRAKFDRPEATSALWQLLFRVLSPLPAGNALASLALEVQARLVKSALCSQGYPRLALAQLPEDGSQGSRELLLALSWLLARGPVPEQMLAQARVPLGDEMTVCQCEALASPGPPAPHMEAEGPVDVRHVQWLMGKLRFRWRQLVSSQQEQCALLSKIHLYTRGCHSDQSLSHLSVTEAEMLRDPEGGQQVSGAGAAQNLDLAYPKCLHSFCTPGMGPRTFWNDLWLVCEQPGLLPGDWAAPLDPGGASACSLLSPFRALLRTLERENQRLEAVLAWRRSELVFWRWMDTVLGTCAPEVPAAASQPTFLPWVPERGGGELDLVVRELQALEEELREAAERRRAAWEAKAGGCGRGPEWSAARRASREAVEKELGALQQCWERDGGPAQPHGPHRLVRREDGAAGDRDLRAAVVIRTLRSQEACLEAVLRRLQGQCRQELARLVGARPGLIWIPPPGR
# Chain of UniProt P15884 (P15884 whole entry, looked up): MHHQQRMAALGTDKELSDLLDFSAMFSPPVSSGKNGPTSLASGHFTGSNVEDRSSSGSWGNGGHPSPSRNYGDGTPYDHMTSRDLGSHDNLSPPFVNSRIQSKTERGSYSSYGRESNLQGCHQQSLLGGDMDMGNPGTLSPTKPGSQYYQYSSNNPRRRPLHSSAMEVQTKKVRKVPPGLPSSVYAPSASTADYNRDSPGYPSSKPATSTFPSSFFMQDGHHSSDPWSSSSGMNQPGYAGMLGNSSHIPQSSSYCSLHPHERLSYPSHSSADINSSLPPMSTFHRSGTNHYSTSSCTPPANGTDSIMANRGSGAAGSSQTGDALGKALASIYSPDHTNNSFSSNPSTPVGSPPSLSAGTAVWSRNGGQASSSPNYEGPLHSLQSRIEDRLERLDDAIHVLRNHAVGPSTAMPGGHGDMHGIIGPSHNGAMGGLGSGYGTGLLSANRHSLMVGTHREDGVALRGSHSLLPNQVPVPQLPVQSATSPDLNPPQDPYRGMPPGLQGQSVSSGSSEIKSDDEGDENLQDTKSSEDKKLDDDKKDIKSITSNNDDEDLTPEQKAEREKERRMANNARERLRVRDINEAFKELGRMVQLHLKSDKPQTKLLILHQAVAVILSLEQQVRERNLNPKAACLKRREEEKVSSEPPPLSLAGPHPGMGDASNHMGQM
# Chain of UniProt O14933 (O14933 whole entry, looked up): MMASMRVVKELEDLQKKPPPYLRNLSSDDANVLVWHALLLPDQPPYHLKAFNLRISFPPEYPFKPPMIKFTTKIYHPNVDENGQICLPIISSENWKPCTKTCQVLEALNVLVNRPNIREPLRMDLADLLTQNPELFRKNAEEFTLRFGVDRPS
# Chain of UniProt O43399 (O43399 whole entry, looked up): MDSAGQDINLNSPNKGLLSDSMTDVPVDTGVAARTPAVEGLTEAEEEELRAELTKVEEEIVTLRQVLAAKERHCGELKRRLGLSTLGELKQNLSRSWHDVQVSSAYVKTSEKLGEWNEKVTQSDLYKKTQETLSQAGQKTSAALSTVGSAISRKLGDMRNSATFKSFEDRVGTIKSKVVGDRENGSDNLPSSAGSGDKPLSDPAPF
# Chain of UniProt Q8NDZ6 (Q8NDZ6 whole entry, looked up): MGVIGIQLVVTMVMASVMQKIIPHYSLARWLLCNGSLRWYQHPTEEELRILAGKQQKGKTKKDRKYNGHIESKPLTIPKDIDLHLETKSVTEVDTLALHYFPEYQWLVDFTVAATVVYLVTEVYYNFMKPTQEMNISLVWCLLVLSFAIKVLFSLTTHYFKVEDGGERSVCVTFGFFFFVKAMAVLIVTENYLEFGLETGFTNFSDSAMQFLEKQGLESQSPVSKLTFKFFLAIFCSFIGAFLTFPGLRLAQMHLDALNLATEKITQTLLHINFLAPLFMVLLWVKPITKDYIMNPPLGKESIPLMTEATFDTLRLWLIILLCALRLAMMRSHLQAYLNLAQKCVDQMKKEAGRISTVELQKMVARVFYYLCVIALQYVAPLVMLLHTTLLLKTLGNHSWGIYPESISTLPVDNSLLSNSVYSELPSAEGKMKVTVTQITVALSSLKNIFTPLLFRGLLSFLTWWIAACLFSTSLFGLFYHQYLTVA
Target,log2 fold change (vemurafenib),log2 fold change [1],log2 fold change (volasertib),log2 fold change (sotrastaurin),log2 fold change (defactinib),log2 fold change [2],log2 fold change [3],log2 fold change [4],log2 fold change (saracatinib),log2 fold change (Tubastatin A),log2 fold change [5],log2 fold change [6],log2 fold change (encorafenib),log2 fold change [7],log2 fold change (barasertib),log2 fold change [8],log2 fold change [9],log2 fold change (alvocidib),log2 fold change (alisertib),log2 fold change (gefitinib)
UBAP2L (UniProt F8W726),0.094,-0.031,-0.018,-0.052,0.06,0.093,,,,,,,,,,,,,,
UBR4 isoform 4 (UniProt Q5T4S7),0.02,-0.1,-0.104,,-0.032,0.064,-0.096,0.077,0.061,-0.337,-0.16,0.144,-0.028,0.062,,,,,,
UBXN2B (UniProt Q14CS0),0.148,0.049,-0.066,,0.07,-0.114,0.065,-0.035,-0.068,-0.001,-0.046,-0.018,-0.037,0.069,0.147,-0.142,0.074,-0.123,0.174,0.008
TRIM3 (UniProt O75382),0.13,-0.085,0.09,,-0.095,0.069,-0.029,,,,0.06,,0.034,0.041,,,,,,
TTC37 (UniProt Q6PGP7),0.053,-0.068,0.011,-0.019,-0.061,0.043,,0.045,0.013,0.072,-0.13,0.185,,,0.018,,,,0.032,0.081
TNIK (UniProt C9J338),0.151,0.064,-0.011,-0.026,-0.014,0.076,0.171,,0.033,,-0.211,0.306,-0.012,0.005,0.028,-0.51,0.341,-0.155,,
UBN1 (UniProt Q9NPG3),-0.053,-0.069,0.005,0.133,-0.044,0.09,0.1,,0.04,,,-0.076,0.059,0.088,,-0.127,0.057,-0.176,,
TBK1 (UniProt Q9UHD2),0.008,0.002,-0.064,-0.045,0.328,-0.007,-0.058,-0.021,-0.029,-0.16,0.528 (active),-0.035,0.014,-0.293,-0.03,0.216,0.079,,0.039,-0.032
UBE2L6 (UniProt O14933),0.031,-0.035,0.008,-0.03,0.065,-0.026,0.041,0.022,-0.034,-0.051,0.082,-0.005,0.06,-0.36 (active),0.229,0.037,-0.115,0.034,0.004,0.092
TK1 (UniProt K7ERV3),-0.001,,,-0.147,-0.024,,-0.105,0.049,0.089,0.118,-0.002,0.121,-0.199,0.006,0.072,-0.102,0.068,-0.028,-0.283,0.214
TMEM161B (UniProt Q8NDZ6),-0.112,-0.076,-0.055,0.009,0.067,0.033,-0.073,-0.028,,0.035,-0.022,,0.047,0,0.076,0.055,-0.104,-0.03,-0.222,-0.008
TIMM44 (UniProt O43615),-0.035,-0.017,-0.034,-0.026,0.018,-0.04,-0.006,0.022,0.012,0.083,0.039,-0.017,0.056,0.08,0.07,-0.02,-0.065,0.001,0.082,0.017
TMEM14C (UniProt Q9P0S9),0.027,0.087,0.045,0.06,0.205,-0.168,0.129,-0.053,-0.088,-0.463 (active),0.033,0.011,0.004,0.022,-0.038,,,,-0.011,0.003
TJP1 (UniProt H0Y3R8),,,,,,,,,,,,,,,,0.048,-0.16,0.079,,
TMSB4X (UniProt P62328),,-0.068,0.104,0.205,,0.063,0.084,-0.187,,0.102,-0.045,,0.043,-0.055,0.056,-0.191,0.371,0.401,-0.143,-0.001
TLK2 isoform 3 (UniProt Q86UE8),,,,,,,,,,,,,,,,0.104,-0.036,0.007,,
TFPI isoform 2 (UniProt P10646),0,,,-0.011,-0.109,,,,,,,,,,,,,,,
TCF3 (UniProt X6REB3),0.075,,,,-0.149,,,,,,,,,,,0,0.128,-0.168,,
TPD52L2 isoform 3 (UniProt O43399),,,,,,,,-0.028,,0.165,0.144,,,,0.026,-0.141,0.135,0.127,0.094,-0.244
TUBA4A (UniProt C9JQ00),,,,,,,,,,,,,,,0.267,0,-0.045,0.074,,
TCF4 (UniProt P15884),,-0.015,0.126,-0.017,,0.212,-0.017,0.008,0.021,-0.282,,-0.009,0.17,-0.099,,-0.011,0.03,0.005,0.078,0.06
TM2D3 (UniProt Q9BRN9),,,,,,,-0.079,0.199,,-0.125,0.008,,-0.116,-0.116,-0.105,-0.934 (active),0.444,-0.291,,
TEDC1 (UniProt Q86SX3),,0.103,-0.041,-0.037,,-0.008,0.106,0.019,-0.02,-0.254,0.038,0.051,0.094,0.047,,,,,-0.019,0.047
